# Results: PubChem BioAssay (NCATS)
# Inconclusive results are not listed. A call without a number means that no potency is given here. Unmarked numbers belong to inactive results. Calls of active or inactive are those of the source. Unless noted, calls come from the whole dose curve; as a rule, active = well fitted curve in the direction sought with a large enough effect; inconclusive = small, poorly fitted or top-dose-only effect, or another doubt; inactive = no such curve, though single readings can be large; an effect the other way counts as inactive or inconclusive.
# Legend:
# [1] = target: Cytochrome P450 3A4 (Homo sapiens) (UniProt P08684); assay: qHTS Assay for Inhibitors and Substrates of Cytochrome P450 3A4 (AID 884); note: nearly all actives have a fitted effect of over 50% in size; note: potency is the fitted concentration of half-maximal effect
# Cytochrome P450 3A4 (Homo sapiens), sequence (P08684 whole entry, looked up): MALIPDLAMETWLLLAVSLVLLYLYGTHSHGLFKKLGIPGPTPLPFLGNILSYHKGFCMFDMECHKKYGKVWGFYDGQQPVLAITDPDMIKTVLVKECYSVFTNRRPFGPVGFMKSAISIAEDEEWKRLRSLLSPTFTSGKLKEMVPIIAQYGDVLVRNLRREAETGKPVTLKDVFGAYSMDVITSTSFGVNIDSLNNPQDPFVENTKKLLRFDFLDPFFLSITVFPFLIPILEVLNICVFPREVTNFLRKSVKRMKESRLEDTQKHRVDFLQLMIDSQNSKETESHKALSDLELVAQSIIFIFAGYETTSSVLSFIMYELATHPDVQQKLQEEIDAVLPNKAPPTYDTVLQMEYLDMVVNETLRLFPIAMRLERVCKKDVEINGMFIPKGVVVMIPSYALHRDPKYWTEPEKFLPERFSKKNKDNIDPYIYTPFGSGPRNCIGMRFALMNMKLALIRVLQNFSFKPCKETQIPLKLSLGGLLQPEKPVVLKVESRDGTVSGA
# How it was run: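 Luminescent readout of luciferin produced by CYP3A4 (20 nM) dealkylation of Luciferin-PPXE, 25 uM (its KM). NADPH-driven reaction ran 60 min at RT after 10 min compound preincubation; data scaled to 57 uM ketoconazole as 100% inhibition.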
# [2] = qHTS Assay for Identification of Small Molecule Antagonists for NFkB Signaling Pathway (AID 895; active = well fitted inhibition curve with a large enough effect in the signal ratio, with a control signal flat, not every such curve was filed as active; the % refers to the signal ratio; note: potency is the fitted concentration of half-maximal effect)
# How it was run: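 NFkB-bla ME-180 cervical carcinoma cells with beta-lactamase reporter under NFkB response element; compounds added, then TNF alpha at 10 pM final (EC50), 5 h at 37 C. LiveBLAzer substrate 2 h, room temperature; emission 460/530 nm at 405 nm excitation.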
# [3] = qHTS Assay for Identification of Small Molecule Agonists for Hypoxia Response Element Signaling Pathway (AID 914; active = well fitted activation curve with a large enough effect in the signal ratio, with a control signal flat, not every such curve was filed as active; the % refers to the signal ratio); conditions: ME-180 (cervical carcinoma) HRE-bla reporter, beta-lactamase ratio, CoCl2, 17 h; activation: active compounds read high
# How it was run: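 Compounds in a titration series were added to ME-180 reporter cells alongside an EC50 level of CoCl2. After 17 hours, beta-lactamase activity was read as the 460nm/530nm emission ratio of CCF4, giving AC50 values.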
# [4] = qHTS Assay for Identification of Small Molecule Antagonists for Thrombopoietin (TPO) Signaling Pathway (AID 918); conditions: TPO-dependent cell signaling reporter, antagonist mode; note: potency is the fitted concentration of half-maximal effect; nearly all actives have a fitted effect of over 60% in size
# How it was run: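 Inhibitors of TPO signaling are sought by stimulating IL-3-starved murine Ba/F3 cells (human TPO receptor, Glycoprotein IIb-driven luciferase) with TPO at its EC50 of 26 pM alongside compound. After 24 hrs at 37 C, reporter luminescence is measured.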
# [5] = target: ATP-dependent 6-phosphofructokinase (Trypanosoma brucei brucei) (UniProt O15648); assay: qHTS Assay to Find Inhibitors of T. brucei phosphofructokinase: hit validation (AID 492961);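 note: luminescence reports ADP formed as PFK phosphorylates fructose-6-phosphate with ATP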
# ATP-dependent 6-phosphofructokinase (Trypanosoma brucei brucei), sequence (O15648 whole entry, looked up): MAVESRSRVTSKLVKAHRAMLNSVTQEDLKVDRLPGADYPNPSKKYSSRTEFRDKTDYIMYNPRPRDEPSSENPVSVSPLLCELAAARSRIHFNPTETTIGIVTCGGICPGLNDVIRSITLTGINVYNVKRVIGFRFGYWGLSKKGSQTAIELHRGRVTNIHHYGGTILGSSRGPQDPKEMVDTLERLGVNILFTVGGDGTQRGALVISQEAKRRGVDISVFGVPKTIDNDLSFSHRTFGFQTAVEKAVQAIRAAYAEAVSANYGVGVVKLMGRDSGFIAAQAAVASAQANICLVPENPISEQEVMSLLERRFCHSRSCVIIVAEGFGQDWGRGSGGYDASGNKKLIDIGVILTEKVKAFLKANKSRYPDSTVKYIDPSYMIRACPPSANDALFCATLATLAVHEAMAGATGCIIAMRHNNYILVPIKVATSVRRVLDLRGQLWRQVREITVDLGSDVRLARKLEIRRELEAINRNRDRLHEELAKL
# How it was run: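 PFK 1.25 nM, F6P 0.5 mM, ATP 0.1 mM, MgCl2 5 mM, 0.1 M TEA pH 8.0, Tween20 0.01%, BSA 0.1%; 45 min RT. ADP-Glo two-step detection, luminescence. qHTS titration; curve fitting with curve-class categorization.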
# [6] = target: Luciferin 4-monooxygenase (Photinus pyralis) (UniProt P08659); assay: Biochemical firefly luciferase enzyme assay for NPC (AID 624030);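 note: purified P. pyralis luciferase at 10 nM with luciferin and ATP substrate; nearly all actives have a fitted effect of over 70% in size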
# Luciferin 4-monooxygenase (Photinus pyralis), sequence (P08659 whole entry, looked up): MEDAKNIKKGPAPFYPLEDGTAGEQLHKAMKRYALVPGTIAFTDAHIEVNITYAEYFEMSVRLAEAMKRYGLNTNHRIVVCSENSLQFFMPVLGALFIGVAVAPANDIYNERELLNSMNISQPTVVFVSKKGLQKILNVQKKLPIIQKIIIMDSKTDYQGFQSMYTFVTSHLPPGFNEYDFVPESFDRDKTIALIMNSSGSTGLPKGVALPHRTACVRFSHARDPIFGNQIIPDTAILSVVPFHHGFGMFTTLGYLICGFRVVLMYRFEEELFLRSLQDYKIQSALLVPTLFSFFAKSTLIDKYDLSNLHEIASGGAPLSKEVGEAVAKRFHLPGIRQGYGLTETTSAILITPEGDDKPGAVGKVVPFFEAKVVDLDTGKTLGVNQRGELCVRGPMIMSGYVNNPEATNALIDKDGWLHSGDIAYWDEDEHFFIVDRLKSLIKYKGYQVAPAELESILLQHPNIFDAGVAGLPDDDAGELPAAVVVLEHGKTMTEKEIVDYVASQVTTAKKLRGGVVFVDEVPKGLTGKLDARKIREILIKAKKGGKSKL
# How it was run: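 Counter-screen for direct inhibition of the luciferase enzyme by approved-drug library compounds, run at 10 nM enzyme in 50 mM Tris acetate (final). Luminescence was read within 5 min of enzyme-buffer addition and normalized to PTC124 versus DMSO (0%).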
# [7] = S16 Schwann cell viability assay (CellTiter-Glo assay) (AID 624031);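 note: native untransfected S16 rat Schwann cells; cellular ATP luminescence as a viability measure; nearly all actives have a fitted effect of over 70% in size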
# How it was run: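 Concentration-effect curves come from CellTiter-Glo luminescence of S16 rat Schwann cells after 24 h compound exposure. Each reading was normalized to DMSO wells (0%) and wells without cells, and curves were ranked by r2 and response magnitude.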
# [8] = S16 Schwann cell PMP22 intronic element firefly luciferase assay (AID 624032); note: nearly all actives have a fitted effect of over 30% in size; note: potency is the fitted concentration of half-maximal effect
# How it was run: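 Rat S16 Schwann cells stably carrying a PMP22 intronic element-driven Fluc reporter were seeded overnight, then exposed to compounds for 24 h at 37 °C. Luminescence was normalized to PTC124 (positive control) and DMSO (0% activity).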
# [9] = qHTS profiling for inhibitors of Plasmodium falciparum proliferation (AID 504749); note: potency is the fitted concentration of half-maximal effect; for all read-outs here: nearly all actives have a fitted effect of over 60% in size; conditions: P. falciparum in erythrocytes, SYBR Green DNA, 72 h; for activity, negative = inhibition: at 28.7 µM (top of the series)
# How it was run: (§1)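 Quantitative HTS: compounds pinned into medium, infected erythrocytes added (0.3% parasitemia, 2.5% hematocrit), 72 h culture at 37 C under 5% CO2. Saponin/Triton lysis with SYBR Green I, overnight RT, then fluorescence read.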
# 7G8 = assay: as above; conditions: P. falciparum in erythrocytes, SYBR Green DNA, 72 h; series mostly up to 28.7 µM
# How it was run: as §1
# AS120 = assay: as above; conditions: P. falciparum in erythrocytes, SYBR Green DNA, 72 h; series mostly up to 28.7 µM
# How it was run: as §1
# ATS189 = assay: as above; conditions: P. falciparum in erythrocytes, SYBR Green DNA, 72 h; series mostly up to 28.7 µM
# How it was run: as §1
# CP192 = assay: as above; conditions: P. falciparum in erythrocytes, SYBR Green DNA, 72 h; series mostly up to 28.7 µM
# How it was run: as §1
# CP203 = assay: as above; conditions: P. falciparum in erythrocytes, SYBR Green DNA, 72 h; series mostly up to 28.7 µM
# How it was run: as §1
# CP335 = assay: as above; conditions: P. falciparum in erythrocytes, SYBR Green DNA, 72 h; series mostly up to 28.7 µM
# How it was run: as §1
# DFO2036 = assay: as above; conditions: P. falciparum in erythrocytes, SYBR Green DNA, 72 h; series mostly up to 28.7 µM
# How it was run: as §1
# Dd2 = assay: as above; conditions: P. falciparum in erythrocytes, SYBR Green DNA, 72 h; series mostly up to 28.7 µM
# How it was run: as §1
# ICS = assay: as above; conditions: P. falciparum in erythrocytes, SYBR Green DNA, 72 h; series mostly up to 28.7 µM
# How it was run: as §1
# TAB165 = assay: as above; conditions: P. falciparum in erythrocytes, SYBR Green DNA, 72 h; series mostly up to 28.7 µM
# How it was run: as §1
# W2 = assay: as above; conditions: P. falciparum in erythrocytes, SYBR Green DNA, 72 h; series mostly up to 28.7 µM
# How it was run: as §1
smiles,measurement,setting,value
CSc1nc(N)c2ncn([C@@H]3O[C@@H](COP(=O)(O)OP(=O)(O)OP(=O)(O)O)[C@@H](O)[C@H]3O)c2n1,Potency,[1],inactive
COc1cc2c(cc1OC)[C@H](c1ccccc1)CN(C)CC2,Potency,[1],inactive
same,Potency,[2],inactive
CN1CCc2cc(Cl)c(O)cc2[C@H](c2ccccc2)C1,Potency,[1],inactive
same,activation,[3],-21.3%
C[C@H]1CN(S(=O)(=O)c2cccc3cnccc23)CCN1,Potency,[2],2.82 µM (active)
NC(=S)NCCC[C@@H](N)C(=O)O,Potency,[2],inactive
O=C1O/C(=C\Br)CC[C@@H]1c1cccc2ccccc12,Potency,[1],3.98 µM (active)
same,Potency,[4],10 µM (active)
Oc1ccc([C@@H]2CNCc3sccc32)cc1O,Potency,[4],12.6 µM (active)
C[C@@H]1O[C@@H](n2cc(F)c(=O)[nH]c2=O)[C@H](O)[C@@H]1O,Potency,[2],inactive
O=C(O)/C=C\c1cnc[nH]1,activation,[3],-4.56%
CN1C[C@@H](O)[C@@H](O)[C@@H](O)[C@@H]1CO,activation,[3],11.9%
OC[C@@H]1NC[C@@H](O)[C@@H](O)[C@H]1O,Potency,[2],inactive
NC(N)=Nc1nc2ccc([N+](=O)[O-])cc2[nH]1,"activity change, negative = inhibition",[1],107% [at 11.4 µM]
Cc1sc2ccccc2[n+]1CCC(=O)O,activation,[3],-2.73%
Cc1ccccc1N1CCN(S(=O)(=O)C[C@@]23CC[C@H](C[C@H]2NC(=O)[C@@H](N)CCS(C)(=O)=O)C3(C)C)CC1,Potency,[1],3.16 µM (active)
same,Potency,[2],inactive
Cc1cc2c(cc1C)NC1=C(N2)O[C@H](c2c[nH]c3ccc(COc4ccccc4)cc23)C1=O,Potency,[1],3.98 µM (active)
CN(C)C(=O)/N=N\C(=O)N(C)C,Potency,[4],10 µM (active)
CSC1(SC2=NCCN2)SC2(NCCN2)S1,Potency,[1],1.26 µM (active)
CC(C)C[C@H](NC(=O)[C@@H](O)[C@@H](N)Cc1ccccc1)C(=O)O,Potency,[2],1.58 µM (active)
C[C@@H](Cc1ccccc1)Nc1ncnc2c1ncn2[C@@H]1O[C@@H](CO)[C@H](O)[C@@H]1O,Potency,[2],3.98 µM (active)
C[C@](O)(c1ccccc1)c1nccc2ccccc12,"activity change, negative = inhibition",[1],49.6% [at 11.4 µM]
C=C1CC[C@H](O)C/C1=C/C=C1\CCC[C@]2(C)[C@H]1CC[C@H]2[C@@H](C)CCCC(C)C,activation,[3],-0.192%
OC[C@@H]1NC[C@@H](O)[C@H]1O,Potency,[2],inactive
CN1CC[C@@]2(CCN3CCc4c(oc5ccccc45)[C@@H]3C2)N(C)C1=O,Potency,[2],inactive
Nc1nc(SCc2ccc([N+](=O)[O-])cc2)c2ncn([C@@H]3O[C@@H](CO)[C@@H](O)[C@H]3O)c2n1,Potency,[2],inactive
CC1(C)CCC(NC(=O)[C@H](N)CCC(=O)O)CC1,Potency,[2],inactive
CN(CCc1ccccn1)c1ccc2c(c1)Cc1ccccc1-2,Potency,[1],2.51 µM (active)
C[C@@H](C(=O)O)c1ccc(C[C@@H]2CCCC2=O)cc1,Potency,[2],inactive
[N-]=[N+]=Nc1ccc(C(=O)CSC[C@@H](NC(=O)CC[C@@H](N)C(=O)O)C(=O)NCC(=O)O)cc1,Potency,[2],inactive
OC[C@@H]1O[C@@H](n2cnc3c(N[C@@H]4C[C@@H]5CC[C@H]4C5)ncnc32)[C@@H](O)[C@H]1O,Potency,[2],inactive
O=C(Nc1ccccc1)N1CCC2(CC1)CCN(C(=O)c1ccco1)CC2,Potency,[1],inactive
CC(C)(C)c1onc(OCP(=O)(O)O)c1C[C@@H](N)C(=O)O,Potency,[2],inactive
COc1cc([C@H](O)CO)ccc1O,Potency,[2],inactive
CSc1nc(N)c2ncn([C@@H]3O[C@@H](COP(=O)(O)OP(=O)(O)O)[C@@H](O)[C@H]3O)c2n1,Potency,[2],inactive
CO/N=C(\C(=O)N[C@@H]1C(=O)N2C(C(=O)[O-])=C(C[N+]3(C)CCCC3)CS[C@@H]12)c1csc(N)n1,outcome,[5],inactive
same,outcome,[6],inactive
same,Potency,[7],inactive
same,Potency,[8],inactive
same,"activity, negative = inhibition",[9]; parasite line A,2.78%
same,"activity, negative = inhibition",[9]; parasite line B,10.9%
same,Potency,7G8,inactive
same,Potency,AS120,inactive
same,Potency,ATS189,inactive
same,Potency,CP192,inactive
same,Potency,CP203,inactive
same,Potency,CP335,inactive
same,Potency,DFO2036,inactive
same,Potency,Dd2,inactive
same,Potency,ICS,inactive
same,Potency,TAB165,inactive
same,Potency,W2,inactive
O=C(O)[C@@H](O)Cc1ccccn1,activation,[3],0.65%
C[C@H]1C[C@@H]2[C@H]3CCC4=CC(=O)C=C[C@@]4(C)[C@@]3(Cl)[C@@H](O)C[C@]2(C)[C@]1(OC(=O)c1ccco1)C(=O)CCl,outcome,[5],inactive
same,outcome,[6],inactive
same,Potency,[7],inactive
same,Potency,[8],inactive
same,Potency,[9]; parasite line B,3.16 µM (active)
same,Potency,7G8,1.78 µM (active)
same,Potency,AS120,3.55 µM (active)
same,Potency,CP203,5.73 µM (active)
same,Potency,CP335,5.73 µM (active)
same,Potency,DFO2036,4.47 µM (active)
same,Potency,Dd2,3.55 µM (active)
same,Potency,ICS,3.55 µM (active)
same,Potency,TAB165,3.55 µM (active)
same,Potency,W2,3.61 µM (active)
C=C/C(C)=C/[C@]1(C)SC(=O)C(C)=C1O,Potency,[2],inactive
CC(C)[C@H]1C(=O)C(C(N)=O)=C(O)[C@]2(O)C(=O)C3=C(O)c4c(O)ccc(N(C)C)c4C[C@H]3C[C@@H]12,Potency,[2],inactive
same,Potency,[4],2.51 µM (active)
C[C@@H]1C[C@H]2[C@H]3C[C@@H](F)C4=CC(=O)C=C[C@]4(C)[C@@]3(Cl)[C@@H](O)C[C@@]2(C)[C@@H]1C(=O)COC(=O)C(C)(C)C,outcome,[5],inactive
same,outcome,[6],inactive
same,Potency,[7],inactive
same,Potency,[8],inactive
same,"activity, negative = inhibition",[9]; parasite line A,0.272%
same,"activity, negative = inhibition",[9]; parasite line B,-10.2%
same,Potency,7G8,4.47 µM (active)
same,Potency,AS120,inactive
same,Potency,ATS189,inactive
same,Potency,CP192,inactive
same,Potency,CP203,inactive
same,Potency,CP335,12 µM (active)
same,Potency,DFO2036,inactive
same,Potency,Dd2,12.6 µM (active)
same,Potency,ICS,6.31 µM (active)
same,Potency,TAB165,inactive
same,Potency,W2,10.7 µM (active)
C[C@@H]1C(=O)N(C)C(=O)c2nc[nH]c21,Potency,[2],inactive
O=C(O)/C=C\[C@H](O)c1ccc(Cl)cc1,Potency,[2],inactive
CC[C@H](C)[C@@H]1O[C@]2(CC[C@@H]1C)C[C@H]1C[C@H](CC=C(C)[C@@H](O[C@H]3C[C@H](OC)[C@H](O[C@H]4C[C@H](OC)[C@H](O)[C@H](C)O4)[C@H](C)O3)[C@@H](C)C=CC=C3CO[C@@H]4[C@@H](O)C(C)=C[C@H](C(=O)O1)[C@@]34O)O2,Potency,[4],12.6 µM (active)
N[C@@H]1C=CC=C(C(=O)O)C1,Potency,[2],inactive
C=C(NC(=O)C(=C)NC(=O)c1csc(C2=N[C@@H]3c4csc(n4)[C@@H]4NC(=O)c5csc(n5)[C@@H]([C@](C)(O)[C@H](C)O)NC(=O)[C@@H]5CSC(=N5)/C(=C/C)NC(=O)[C@@H]([C@H](C)O)NC(=O)c5csc(n5)[C@]3(CC2)NC(=O)[C@@H](C)NC(=O)C(=C)NC(=O)[C@@H](C)NC(=O)[C@@H]([C@@H](C)CC)N[C@H]2C=Cc3c([C@H](C)O)cc(nc3[C@@H]2O)C(=O)O[C@H]4C)n1)C(N)=O,outcome,[5],inactive
same,outcome,[6],inactive
same,Potency,[7],inactive
same,Potency,[8],8.7 µM (active)
same,Potency,7G8,3.16 µM (active)
same,Potency,ATS189,inactive
same,Potency,CP192,inactive
same,Potency,CP335,2.28 µM (active)
same,Potency,Dd2,1.12 µM (active)
same,Potency,ICS,3.16 µM (active)
same,Potency,TAB165,2.82 µM (active)
same,Potency,W2,1.61 µM (active)
C[C@@]12C(=O)OC(=O)[C@@]1(C)[C@H]1CC[C@@H]2O1,Potency,[4],3.16 µM (active)
C=CCN1CCc2c(cc(O)c(O)c2Cl)[C@H](c2ccccc2)C1,Potency,[1],inactive
same,Potency,[2],12.6 µM (active)
